The list is not random: actives were taken first. Their share in the collection is about 7.9%.
HT1080NT lethal: kills 2HG-producing HT-1080-NT fibrosarcoma cells; HT-1080-NT fibrosarcoma viability, CellTiter-Glo ATP luminescence, 48 h; Potency, µM (top dose mostly 46.1 µM), inactives show top-dose activity, negative = less viability, hits mostly cytotoxic; 360,000 compounds, 1.6% hits; AID 686970;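 further: NT is the 2HG producing partner of a matched IDH1 knockdown line; 0% = DMSO-treated cells and -100% = media-only wells without cells; nearly all actives have a fitted effect of over 55% in size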
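750 cells/well, RPMI + 5% FBS; 2 h settle, compound pin-transfer, 48 h at 37 degrees C. CellTiter-Glo 10 min RT, luminescence. Normalized to DMSO and media-only wells.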
HT1080 IDH1KD tx: HT-1080 IDH1 knockdown cell toxicity (counter line) | HT-1080 IDH1 knockdown viability, ATP luminescence, 48 h | Potency, µM (titrated, usually from 46.1 µM), for inactives: top-dose activity, negative = toxicity, most hits filed as cytotoxic | 360,000 compounds, 2% hits | AID 686971;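 further: 0% = DMSO wells and -100% = cell-free medium wells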
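Cytotoxicity counter-line: IDH1KD HT-1080, 48 h, CellTiter-Glo. Curves classed by r2, magnitude and activity.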
KB-3-1 tox: KB-3-1 parental cell cytotoxicity | KB-3-1 viability, CellTiter-Glo ATP luminescence, 72 h | 400,000 compounds, 1.4% hits | Potency, µM (top dose mostly 46.1 µM), most hits filed as cytotoxic | AID 1347075; further: on the % scale 0 is the no-effect control and ±100 the full control effect; nearly all actives have a fitted effect of over 60% in size
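Screening of KB-3-1 cells (DMEM, 10% FBS, phenol-red free) ran from lowest to highest compound concentration; after 72 h at 37 °C viability was read luminescently and curves fitted.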
MCF10A rerep: inducers of DNA re-replication in MCF 10A breast cells; MCF 10A DNA re-replication, Hoechst nuclear intensity, 48 h; Potency, µM (titrated, usually from 46.1 µM), inactives show at the top dose activity, positive = re-replication, most hits filed as activators; 350,000 compounds, 2.9% hits; further: % of control where 0% means no effect; nearly all actives have a fitted effect of over 50% in size
SW480 rerep: induces DNA re-replication in SW480 colon adenocarcinoma cells. 340,000 compounds, 1.8% hits. Potency, µM (titrated, usually from 46.1 µM), for the others: at the highest dose re-replication activation, actives largely listed as activators. AID 624297. SW480 DNA re-replication, Hoechst DNA content imaging, 48 h; further: % of control where 0% means no effect; nearly all actives have a fitted effect of over 55% in size
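First, 250 cells per well were seeded. Next, compound or vehicle (23 nL) was pinned in, plates sat 48 hr at 37 C. Finally Hoechst was added for 40 min before fluorescence scanning.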
KB-V1 cytotox: KB-V1 MDR subline cytotoxicity; KB-V1 MDR cells viability, CellTiter-Glo, 72 h; Potency, µM (top dose mostly 46.1 µM), actives largely listed as cytotoxic; 400,000 compounds, 3.4% hits; AID 1347076; further: on the % scale 0 is the no-effect control and ±100 the full control effect; nearly all actives have a fitted effect of over 60% in size
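KB-V1, DMEM (no phenol red) + 10% FBS; cpd pin-transferred, titration series; 72 h, 37 degrees C; CellTiter-Glo, luminescence. Data normalized, curve-fit.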
The depositor's hits bear a star; i = inactive; u = inconclusive; x = no result shown; [ ] = another dose, or the depositor's remark. The call rests on the fitted dose curve; in most records, active means well fitted curve in the direction sought with a large enough effect; inconclusive means small, poorly fitted or top-dose-only effect, or another doubt; inactive means no such curve, though single readings can be large; an effect the other way counts as inactive or inconclusive. Potency means the concentration at half of the fitted maximal effect.

SMILES	HT1080NT lethal	HT1080 IDH1KD tx	KB-3-1 tox	MCF10A rerep	SW480 rerep	KB-V1 cytotox
O=C(Nc1ccc2c(c1)C(=O)N(CC1CCCO1)C2=O)c1ccccc1Br (stereo unspecified)	5%	-8%	i	8%	-14%	i
COc1ccccc1-c1ocnc1C(=O)Nc1ccc(N2CCOCC2)cc1N1CCOCC1	-6%	-4%	i	-1%	-6%	i
Cc1cc(Nc2cccc(Cl)c2)nc(-c2ccccc2O)n1	-30%	u	i	u	29µM*	i
CN(C)c1ccc(/C=N/NC(=O)c2ccc3nc[nH]c3c2)cc1	14%	20%	i	-2%	0%	i
COc1ccc(N2CC(C(=O)Nc3ccccc3-c3nc(-c4ccc(C)cc4)no3)CC2=O)cc1 (stereo unspecified)	x	x	i	x	x	i
Cc1ccc(Cl)cc1NC(=O)CSC(N)=O	-13%	1%	i	6%	-4%	i
COc1ccc(CC(=O)Nc2ccc3c(C)cc(=O)oc3c2)cc1OC	u	13%	i	-3%	-4%	i
CCOC(=O)c1cnn(CCOC(=O)c2ccccc2)c1NC(=O)c1ccccc1	-1%	-6%	i	0%	1%	10µM*
Cc1cccc(C)c1N=Cc1c(O)n(-c2nccs2)c(=O)c2ccccc12	-5%	1%	i	3%	1%	23µM*
O=C(Nc1ccccc1)Nc1nnc(Cc2ccccc2F)s1	-2%	-28%	i	1%	-1%[9.22 µM]	i
CC(=O)[C@@]1(O)CC[C@H]2[C@@H]3C[C@H](C)C4=CC(=O)CC[C@]4(C)[C@H]3CC[C@@]21C	2%	-3%	i	1%	29%	u
O=C(O)COc1ccc(/C=C2/SC(=S)N(Cc3ccccc3)C2=O)cc1	-5%	-13%	i	-2%	2%	i
CCOC(=O)c1[nH]c(C)c(C(=O)c2ccc(C)cc2)c1C	1.8µM*	1.3µM*	i	1.5µM*	5.2µM*	1.5µM*
O=C(NCCc1ccc2c(c1)OCCO2)c1cc(F)cc(F)c1	-23%	-19%	u	0%	4%	12µM*
CN(Cc1ccccc1)c1ncnc(N)c1[N+](=O)[O-]	-10%	-5%	i	12%	-1%	i
CN(C(=S)Oc1ccc(C(=O)Nc2ccccc2)cc1)c1ccccc1	-18%	-24%	u	17%	u	2.9µM*
CCOC(=O)CC1CCCCN1C(=O)c1cc(COc2cccc3cnccc23)on1 (stereo unspecified)	23µM*	4.1µM*	i	u	-31%	u
CCOc1ccc(N(CC(=O)Nc2ccccc2C)S(=O)(=O)c2c(C)noc2C)cc1	4.6µM*	3.7µM*	5.8µM*	2.6µM*	3.3µM*	u
O=C(NNc1nc2ccc(Cl)cc2s1)c1cc(-c2cccs2)nc2ccccc12	u	u	u	18µM*	u	u
Cc1cc(C(=O)Nc2c(C)nn(Cc3ccc(F)cc3)c2C)no1	x	x	i	x	x	u
Cc1nc2sccn2c1-c1csc(NCc2ccccc2)n1	u	7%	u	1%	17%	13µM*
CSc1nc(-c2ccccc2)nc2c1COC(C)(C)C2	-19%	-19%	i	u	5%[9.22 µM]	i
Cc1ccc(/C=C2/SC(=S)N(CCC(=O)N3CCN(C)CC3)C2=O)cc1	-1%	-18%	u	19%	1%	i
CC(OC(=O)c1snc(C(=O)NC2CCCCC2)c1N)C(=O)NC1CCCCC1 (stereo unspecified)	-7%	-7%	i	21µM*	u	u
O=C(NCCN1CCC(n2c(=O)[nH]c3ccccc32)CC1)c1ccc(F)c(C(F)(F)F)c1	u	u	i	x	x	i

Screening results deposited in PubChem BioAssay by National Center for Advancing Translational Sciences (NCATS).
